Data as given in PMC7862700, “An all-to-all approach to the identification of sequence-specific readers for epigenetic DNA modifications on cytosine”.

How the values were obtained:
Assay in all cases: DAPPL (digital affinity profiling via proximity ligation, sequencing); 10 mM Tris-HCl pH 7.5, 50 mM NaCl, 1 mM DTT, 4% glycerol, room temperature, 30 min; GST-TFs on glutathione beads, 16-mer random dsDNA library, 0.1% formaldehyde crosslink after washing; high values mean tight binding
FEV = target: T1, FEV (Homo sapiens, UniProt Q99581 1-238); settings: protein: recombinant; tags: N-terminal GST; dsDNA, one strand shown
T1 sequence: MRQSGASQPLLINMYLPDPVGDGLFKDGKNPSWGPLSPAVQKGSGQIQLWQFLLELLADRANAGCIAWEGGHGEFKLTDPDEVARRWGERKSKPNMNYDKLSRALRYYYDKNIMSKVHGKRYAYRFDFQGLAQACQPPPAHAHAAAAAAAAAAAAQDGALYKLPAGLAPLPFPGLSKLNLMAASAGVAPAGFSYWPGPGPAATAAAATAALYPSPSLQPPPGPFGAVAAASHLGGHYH
How it was run: (§1)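 Binding signal is given per hexamer as its read frequency for a factor divided by its frequency in the tag-only sample. GST-fused human transcription factors were expressed in yeast, captured on glutathione beads, barcoded with DNA and pooled with that sample, then incubated with 200 nmole of a 16-mer random double-stranded DNA library in Tris/NaCl/DTT/glycerol buffer for 30 min at room temperature. The pools were then washed, crosslinked, proximity-ligated, amplified by PCR and sequenced on an Illumina NextSeq500.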

ETV5 = ETV5 (Homo sapiens, UniProt P41161 1-510); settings: protein: recombinant; tags: N-terminal GST; dsDNA, one strand shown
Sequence of ETV5 (P41161 whole entry): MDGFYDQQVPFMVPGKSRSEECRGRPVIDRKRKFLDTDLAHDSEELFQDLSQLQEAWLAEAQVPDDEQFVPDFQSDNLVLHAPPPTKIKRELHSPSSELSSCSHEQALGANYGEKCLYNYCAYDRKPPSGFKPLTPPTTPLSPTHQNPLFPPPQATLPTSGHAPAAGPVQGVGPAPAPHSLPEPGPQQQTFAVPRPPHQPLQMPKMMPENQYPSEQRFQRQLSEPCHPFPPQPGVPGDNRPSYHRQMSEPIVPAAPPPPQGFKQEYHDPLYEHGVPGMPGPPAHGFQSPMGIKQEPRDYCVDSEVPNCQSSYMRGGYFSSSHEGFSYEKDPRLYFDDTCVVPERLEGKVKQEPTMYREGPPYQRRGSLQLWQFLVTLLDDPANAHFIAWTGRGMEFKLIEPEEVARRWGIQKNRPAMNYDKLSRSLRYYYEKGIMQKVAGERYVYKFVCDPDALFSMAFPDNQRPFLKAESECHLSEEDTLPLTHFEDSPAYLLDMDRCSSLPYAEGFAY
How it was run: as §1

HSF1 = HSF1 (Homo sapiens, UniProt Q00613 1-529); settings: protein: recombinant; tags: N-terminal GST; chain copies: 3; dsDNA, one strand shown
Sequence of HSF1 (Q00613 whole entry): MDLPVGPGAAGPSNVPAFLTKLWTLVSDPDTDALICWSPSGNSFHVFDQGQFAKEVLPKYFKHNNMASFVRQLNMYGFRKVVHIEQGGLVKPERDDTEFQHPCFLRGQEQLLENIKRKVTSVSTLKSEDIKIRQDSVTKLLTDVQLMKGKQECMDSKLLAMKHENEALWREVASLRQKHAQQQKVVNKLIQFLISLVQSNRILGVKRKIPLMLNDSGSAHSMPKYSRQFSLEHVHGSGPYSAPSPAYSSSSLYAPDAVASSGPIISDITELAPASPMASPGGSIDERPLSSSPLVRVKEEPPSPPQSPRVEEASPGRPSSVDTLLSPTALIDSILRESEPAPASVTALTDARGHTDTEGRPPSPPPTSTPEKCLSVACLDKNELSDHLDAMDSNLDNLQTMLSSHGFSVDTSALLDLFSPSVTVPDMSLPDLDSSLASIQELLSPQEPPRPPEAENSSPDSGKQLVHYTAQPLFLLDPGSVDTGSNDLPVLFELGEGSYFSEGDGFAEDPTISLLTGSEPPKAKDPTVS
How it was run: as §1

SPIC = target: T2, SPIC (Homo sapiens, UniProt Q8N5J4 1-248); settings: protein: recombinant; tags: N-terminal GST; dsDNA, one strand shown
T2 sequence: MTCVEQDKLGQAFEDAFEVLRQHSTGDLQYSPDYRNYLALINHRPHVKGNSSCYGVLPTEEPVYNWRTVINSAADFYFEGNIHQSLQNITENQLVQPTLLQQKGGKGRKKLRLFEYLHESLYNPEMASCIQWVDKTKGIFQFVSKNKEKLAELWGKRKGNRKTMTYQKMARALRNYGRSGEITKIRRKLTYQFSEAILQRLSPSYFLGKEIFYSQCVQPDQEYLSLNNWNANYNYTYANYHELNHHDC
How it was run: as §1

ELF4 = ELF4 (Homo sapiens, UniProt Q99607 1-663); settings: protein: recombinant; tags: N-terminal GST; dsDNA, one strand shown
Sequence of ELF4 (Q99607 whole entry): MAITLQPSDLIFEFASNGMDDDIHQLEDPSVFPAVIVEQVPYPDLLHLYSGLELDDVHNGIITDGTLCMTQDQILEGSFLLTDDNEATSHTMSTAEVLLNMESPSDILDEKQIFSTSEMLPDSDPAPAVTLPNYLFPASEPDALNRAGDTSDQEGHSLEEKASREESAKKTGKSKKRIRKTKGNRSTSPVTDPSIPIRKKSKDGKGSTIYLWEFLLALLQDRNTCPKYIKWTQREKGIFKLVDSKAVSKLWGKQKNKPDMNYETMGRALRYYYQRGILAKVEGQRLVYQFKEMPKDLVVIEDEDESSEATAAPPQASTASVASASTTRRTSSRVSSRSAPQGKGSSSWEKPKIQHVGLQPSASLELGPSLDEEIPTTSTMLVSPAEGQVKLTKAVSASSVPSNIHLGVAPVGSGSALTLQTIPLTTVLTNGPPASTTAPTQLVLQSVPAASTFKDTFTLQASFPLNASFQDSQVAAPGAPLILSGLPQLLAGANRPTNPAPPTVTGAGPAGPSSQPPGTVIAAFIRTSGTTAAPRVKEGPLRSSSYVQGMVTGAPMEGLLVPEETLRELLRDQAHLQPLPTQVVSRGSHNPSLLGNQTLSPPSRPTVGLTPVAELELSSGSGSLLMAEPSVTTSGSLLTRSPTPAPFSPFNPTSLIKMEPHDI
How it was run: as §1

ELK4 = target: T3, ELK4 (Homo sapiens, UniProt P28324-2 1-405); settings: protein: recombinant; tags: N-terminal GST; dsDNA, one strand shown
T3 sequence: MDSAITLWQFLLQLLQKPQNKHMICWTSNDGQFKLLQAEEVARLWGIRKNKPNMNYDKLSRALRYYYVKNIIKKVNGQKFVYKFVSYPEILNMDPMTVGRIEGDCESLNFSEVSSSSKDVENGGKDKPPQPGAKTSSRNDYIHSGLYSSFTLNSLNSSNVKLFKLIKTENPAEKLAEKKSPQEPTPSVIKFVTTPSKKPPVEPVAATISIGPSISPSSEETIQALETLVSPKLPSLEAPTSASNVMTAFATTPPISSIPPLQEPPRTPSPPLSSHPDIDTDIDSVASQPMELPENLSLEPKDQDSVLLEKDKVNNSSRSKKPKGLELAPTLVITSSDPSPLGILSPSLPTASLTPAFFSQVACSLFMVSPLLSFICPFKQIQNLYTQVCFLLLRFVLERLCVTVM
How it was run: as §1

ETV2 = target: T4, ETV2 (Homo sapiens, UniProt O00321 1-342); settings: protein: recombinant; tags: N-terminal GST; dsDNA, one strand shown
T4 sequence: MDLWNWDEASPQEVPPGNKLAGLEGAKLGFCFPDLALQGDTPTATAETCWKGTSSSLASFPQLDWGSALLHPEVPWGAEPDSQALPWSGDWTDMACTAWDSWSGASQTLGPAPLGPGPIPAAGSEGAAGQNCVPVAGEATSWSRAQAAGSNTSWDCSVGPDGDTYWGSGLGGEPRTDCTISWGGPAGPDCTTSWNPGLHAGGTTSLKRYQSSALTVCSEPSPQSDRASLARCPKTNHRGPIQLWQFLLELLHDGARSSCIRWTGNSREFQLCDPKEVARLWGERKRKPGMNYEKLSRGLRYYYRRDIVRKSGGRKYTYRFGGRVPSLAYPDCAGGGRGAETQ
How it was run: as §1

ELF3 = target: T5, ELF3 (Homo sapiens, UniProt P78545 1-371); settings: protein: recombinant; tags: N-terminal GST; dsDNA, one strand shown
T5 sequence: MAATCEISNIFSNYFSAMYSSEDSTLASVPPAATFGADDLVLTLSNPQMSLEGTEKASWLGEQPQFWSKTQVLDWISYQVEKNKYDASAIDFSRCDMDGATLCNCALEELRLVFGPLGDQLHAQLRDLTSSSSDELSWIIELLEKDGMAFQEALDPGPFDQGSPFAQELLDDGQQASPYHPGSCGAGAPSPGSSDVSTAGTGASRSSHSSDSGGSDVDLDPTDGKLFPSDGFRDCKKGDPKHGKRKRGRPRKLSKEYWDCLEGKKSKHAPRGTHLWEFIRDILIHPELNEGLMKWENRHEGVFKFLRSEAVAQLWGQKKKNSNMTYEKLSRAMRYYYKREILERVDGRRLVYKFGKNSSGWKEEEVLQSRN
How it was run: as §1

CRX = CRX (Homo sapiens, UniProt O43186 1-299); settings: protein: recombinant; tags: N-terminal GST; dsDNA, one strand shown
Sequence of CRX (O43186 whole entry): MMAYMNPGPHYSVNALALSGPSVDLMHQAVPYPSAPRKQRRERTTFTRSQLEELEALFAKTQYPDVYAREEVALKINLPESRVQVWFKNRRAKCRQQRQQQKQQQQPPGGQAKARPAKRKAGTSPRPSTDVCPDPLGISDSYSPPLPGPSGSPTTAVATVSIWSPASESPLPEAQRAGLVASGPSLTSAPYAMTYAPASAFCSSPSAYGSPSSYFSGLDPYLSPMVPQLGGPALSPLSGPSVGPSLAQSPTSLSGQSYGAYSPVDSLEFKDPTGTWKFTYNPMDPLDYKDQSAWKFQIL
How it was run: as §1

ETV1 = ETV1 (Homo sapiens, UniProt P50549 1-477); settings: protein: recombinant; tags: N-terminal GST; dsDNA, one strand shown
Sequence of ETV1 (P50549 whole entry): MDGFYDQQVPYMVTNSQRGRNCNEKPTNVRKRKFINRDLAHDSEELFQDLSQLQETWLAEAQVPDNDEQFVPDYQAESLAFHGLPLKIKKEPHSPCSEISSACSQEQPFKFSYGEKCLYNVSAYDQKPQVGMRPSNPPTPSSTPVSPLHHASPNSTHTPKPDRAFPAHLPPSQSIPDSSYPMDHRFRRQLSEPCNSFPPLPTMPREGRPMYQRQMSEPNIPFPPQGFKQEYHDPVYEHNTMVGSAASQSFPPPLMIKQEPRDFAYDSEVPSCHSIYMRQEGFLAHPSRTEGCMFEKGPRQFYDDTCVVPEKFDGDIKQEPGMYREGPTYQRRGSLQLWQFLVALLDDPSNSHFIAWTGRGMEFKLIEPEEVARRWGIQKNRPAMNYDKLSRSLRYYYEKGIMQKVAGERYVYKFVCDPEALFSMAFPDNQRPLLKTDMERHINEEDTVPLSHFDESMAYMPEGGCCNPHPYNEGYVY
How it was run: as §1

ERF = target: T6, ERF (Homo sapiens, UniProt P50548 1-548); settings: protein: recombinant; tags: N-terminal GST; dsDNA, one strand shown
T6 sequence: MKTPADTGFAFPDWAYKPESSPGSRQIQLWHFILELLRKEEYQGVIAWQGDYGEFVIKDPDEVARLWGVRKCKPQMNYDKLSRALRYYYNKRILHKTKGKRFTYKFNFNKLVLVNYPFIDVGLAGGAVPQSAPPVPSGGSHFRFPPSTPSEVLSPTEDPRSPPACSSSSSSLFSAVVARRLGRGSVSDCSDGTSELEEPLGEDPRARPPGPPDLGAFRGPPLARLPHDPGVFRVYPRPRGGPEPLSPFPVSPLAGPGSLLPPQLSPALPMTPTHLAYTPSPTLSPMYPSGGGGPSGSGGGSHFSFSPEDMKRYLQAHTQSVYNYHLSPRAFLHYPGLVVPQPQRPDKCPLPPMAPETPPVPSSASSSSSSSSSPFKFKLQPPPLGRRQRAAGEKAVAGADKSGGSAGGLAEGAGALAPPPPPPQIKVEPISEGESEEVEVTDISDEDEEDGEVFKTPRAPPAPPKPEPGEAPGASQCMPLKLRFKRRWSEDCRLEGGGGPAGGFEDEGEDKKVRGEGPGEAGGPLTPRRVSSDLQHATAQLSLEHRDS
How it was run: as §1

ETV3L = target: T7, ETV3L (Homo sapiens, UniProt Q6ZN32 1-361); settings: protein: recombinant; tags: N-terminal GST; dsDNA, one strand shown
T7 sequence: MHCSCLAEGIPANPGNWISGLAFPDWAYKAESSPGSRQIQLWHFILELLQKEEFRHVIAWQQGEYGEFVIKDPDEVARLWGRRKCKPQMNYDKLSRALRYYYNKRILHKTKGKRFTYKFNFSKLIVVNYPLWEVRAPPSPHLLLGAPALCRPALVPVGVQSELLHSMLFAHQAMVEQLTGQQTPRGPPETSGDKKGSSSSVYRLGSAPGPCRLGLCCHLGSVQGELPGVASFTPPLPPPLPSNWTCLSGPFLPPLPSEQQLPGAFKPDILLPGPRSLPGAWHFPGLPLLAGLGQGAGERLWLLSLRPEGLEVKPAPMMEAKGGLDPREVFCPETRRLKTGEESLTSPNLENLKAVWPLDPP
How it was run: as §1

ETS2 = target: T8, ETS2 (Homo sapiens, UniProt P15036 1-469); settings: protein: recombinant; tags: N-terminal GST; dsDNA, one strand shown
T8 sequence: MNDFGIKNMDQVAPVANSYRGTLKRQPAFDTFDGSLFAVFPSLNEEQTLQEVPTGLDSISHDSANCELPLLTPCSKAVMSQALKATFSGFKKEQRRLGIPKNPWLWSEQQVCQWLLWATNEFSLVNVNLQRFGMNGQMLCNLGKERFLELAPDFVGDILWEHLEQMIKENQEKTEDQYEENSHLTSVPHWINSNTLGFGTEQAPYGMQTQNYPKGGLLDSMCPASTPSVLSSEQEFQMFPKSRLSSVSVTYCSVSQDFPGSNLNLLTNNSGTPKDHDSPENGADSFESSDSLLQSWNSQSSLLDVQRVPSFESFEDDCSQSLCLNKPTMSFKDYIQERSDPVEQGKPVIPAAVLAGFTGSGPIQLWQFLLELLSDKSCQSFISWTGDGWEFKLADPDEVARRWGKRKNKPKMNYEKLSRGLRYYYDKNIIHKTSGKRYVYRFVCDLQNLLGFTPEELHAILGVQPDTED
How it was run: as §1

SPDEF = target: T9, SPDEF (Homo sapiens, UniProt O95238 1-335); settings: protein: recombinant; tags: N-terminal GST; dsDNA, one strand shown
T9 sequence: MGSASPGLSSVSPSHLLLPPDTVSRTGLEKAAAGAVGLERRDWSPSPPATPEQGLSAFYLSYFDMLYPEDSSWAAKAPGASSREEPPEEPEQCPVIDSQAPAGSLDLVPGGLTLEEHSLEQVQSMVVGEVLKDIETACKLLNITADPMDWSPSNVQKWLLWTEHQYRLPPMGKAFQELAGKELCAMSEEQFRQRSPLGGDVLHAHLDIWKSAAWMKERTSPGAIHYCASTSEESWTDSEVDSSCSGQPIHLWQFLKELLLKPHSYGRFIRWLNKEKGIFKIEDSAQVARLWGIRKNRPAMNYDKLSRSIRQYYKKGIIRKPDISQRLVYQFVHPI
How it was run: as §1

ETV7 = target: T10, ETV7 (Homo sapiens, UniProt Q9Y603 1-341); settings: protein: recombinant; tags: N-terminal GST; dsDNA, one strand shown
T10 sequence: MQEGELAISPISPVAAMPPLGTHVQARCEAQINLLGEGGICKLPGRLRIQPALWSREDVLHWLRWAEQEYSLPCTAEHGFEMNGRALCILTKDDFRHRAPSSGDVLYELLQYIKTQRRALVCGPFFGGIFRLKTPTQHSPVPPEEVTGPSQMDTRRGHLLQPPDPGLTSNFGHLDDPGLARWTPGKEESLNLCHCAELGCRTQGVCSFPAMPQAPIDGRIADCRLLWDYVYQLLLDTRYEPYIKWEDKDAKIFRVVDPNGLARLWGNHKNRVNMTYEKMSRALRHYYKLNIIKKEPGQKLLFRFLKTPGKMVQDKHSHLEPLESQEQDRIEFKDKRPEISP
How it was run: as §1

ELF5 = target: T11, ELF5 (Homo sapiens, UniProt Q9UKW6-2 1-255); settings: protein: recombinant; tags: N-terminal GST; dsDNA, one strand shown
T11 sequence: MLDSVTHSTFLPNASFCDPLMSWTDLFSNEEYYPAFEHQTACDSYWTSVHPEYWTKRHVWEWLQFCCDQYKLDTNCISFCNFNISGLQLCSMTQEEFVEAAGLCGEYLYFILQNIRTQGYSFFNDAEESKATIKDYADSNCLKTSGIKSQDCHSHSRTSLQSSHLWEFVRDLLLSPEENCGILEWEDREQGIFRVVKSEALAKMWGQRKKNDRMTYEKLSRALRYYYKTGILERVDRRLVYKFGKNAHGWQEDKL
How it was run: as §1

ETV3 = target: T12, ETV3 (Homo sapiens, UniProt P41162-2 1-143); settings: protein: recombinant; tags: N-terminal GST; dsDNA, one strand shown
T12 sequence: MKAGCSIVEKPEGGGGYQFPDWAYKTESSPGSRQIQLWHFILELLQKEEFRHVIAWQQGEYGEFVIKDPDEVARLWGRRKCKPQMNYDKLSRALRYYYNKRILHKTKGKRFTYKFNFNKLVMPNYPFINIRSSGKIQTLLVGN
How it was run: as §1

ETV6 = ETV6 (Homo sapiens, UniProt P41212 1-452); settings: protein: recombinant; tags: N-terminal GST; dsDNA, one strand shown
Sequence of ETV6 (P41212 whole entry): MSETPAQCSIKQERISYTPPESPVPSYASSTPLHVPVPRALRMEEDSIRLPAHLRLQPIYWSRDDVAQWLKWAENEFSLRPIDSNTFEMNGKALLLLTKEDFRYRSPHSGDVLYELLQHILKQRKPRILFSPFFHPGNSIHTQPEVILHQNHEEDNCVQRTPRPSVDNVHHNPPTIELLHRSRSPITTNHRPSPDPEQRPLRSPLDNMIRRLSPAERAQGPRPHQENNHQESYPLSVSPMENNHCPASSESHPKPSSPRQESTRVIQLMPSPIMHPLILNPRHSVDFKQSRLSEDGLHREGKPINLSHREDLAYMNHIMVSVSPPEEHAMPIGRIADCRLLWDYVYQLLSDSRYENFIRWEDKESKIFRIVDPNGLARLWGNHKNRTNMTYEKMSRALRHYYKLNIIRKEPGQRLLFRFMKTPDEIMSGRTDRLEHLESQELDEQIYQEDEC
How it was run: as §1

Sequence: TACATC
- binding signal (FEV): 1.77 fold enrichment (6-mer frequency, TF over GST control)
- binding signal (ETV5): 1.63 fold enrichment (6-mer frequency, TF over GST control)
- binding signal (HSF1): 1.09 fold enrichment (6-mer frequency, TF over GST control)
- binding signal (SPIC): 1.61 fold enrichment (6-mer frequency, TF over GST control)
- binding signal (ELF4): 1.56 fold enrichment (6-mer frequency, TF over GST control)
- binding signal (ELK4): 1.53 fold enrichment (6-mer frequency, TF over GST control)
- binding signal (ETV2): 1.65 fold enrichment (6-mer frequency, TF over GST control)
- binding signal (ELF3): 1.48 fold enrichment (6-mer frequency, TF over GST control)
- binding signal (CRX): 1.17 fold enrichment (6-mer frequency, TF over GST control)
- binding signal (ETV1): 1.64 fold enrichment (6-mer frequency, TF over GST control)
- binding signal (ERF): 1.63 fold enrichment (6-mer frequency, TF over GST control)
- binding signal (ETV3L): 1.55 fold enrichment (6-mer frequency, TF over GST control)
- binding signal (ETS2): 1.66 fold enrichment (6-mer frequency, TF over GST control)
- binding signal (SPDEF): 2.97 fold enrichment (6-mer frequency, TF over GST control)
- binding signal (ETV7): 1.59 fold enrichment (6-mer frequency, TF over GST control)
- binding signal (ELF5): 1.81 fold enrichment (6-mer frequency, TF over GST control)
- binding signal (ETV3): 1.68 fold enrichment (6-mer frequency, TF over GST control)
- binding signal (ETV6): 1.57 fold enrichment (6-mer frequency, TF over GST control)
